NPC1 prom act = activates the NPC1 promoter | Huh7 NPC1 promoter luciferase reporter, 24 h | 320,000 tested, 2.4% active | Potency, µM (highest dose often 9.22 µM), hits mostly activators; note: nearly all actives have a fitted effect of over 60% in size
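Cells: Huh7 expressing luciferase under the NPC1 promoter, 1500/well. Seeded 2 h, compound added, incubated 24 h at 37 °C. Luciferase reagent, 10 min ambient, then luminescence.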
p53 reactivation = mutant p53 re-activation in reporter cells; 320,000 tested, 0.063% active; H1299 p53-A138V BP100-luciferase reporter, luminescence, 24 h; AID 504706; Potency, µM (highest dose often 92.2 µM), hits mostly activators; note: nearly all actives have a fitted effect of over 45% in size
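H1299 (p53-null), stable ts p53-A138V + BP100-Luc; 1000 cells/well, Opti-MEM/10% FBS; cpd 4 pt, 1:5; 24 h, 37 deg C, 5% CO2; detection reagent 10 min RT; luminescence.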
FLuc counter = counter-screen for miR-21 project: firefly luciferase inhibitors or activators; P08659; purified FLuc, Km substrates, luminescence inhibition; Potency, µM (highest dose often 57.5 µM), usual class: inhibitors; 360,000 tested, 6.9% active; note: nearly all actives have a fitted effect of over 55% in size
Target sequence (P08659 whole entry, looked up): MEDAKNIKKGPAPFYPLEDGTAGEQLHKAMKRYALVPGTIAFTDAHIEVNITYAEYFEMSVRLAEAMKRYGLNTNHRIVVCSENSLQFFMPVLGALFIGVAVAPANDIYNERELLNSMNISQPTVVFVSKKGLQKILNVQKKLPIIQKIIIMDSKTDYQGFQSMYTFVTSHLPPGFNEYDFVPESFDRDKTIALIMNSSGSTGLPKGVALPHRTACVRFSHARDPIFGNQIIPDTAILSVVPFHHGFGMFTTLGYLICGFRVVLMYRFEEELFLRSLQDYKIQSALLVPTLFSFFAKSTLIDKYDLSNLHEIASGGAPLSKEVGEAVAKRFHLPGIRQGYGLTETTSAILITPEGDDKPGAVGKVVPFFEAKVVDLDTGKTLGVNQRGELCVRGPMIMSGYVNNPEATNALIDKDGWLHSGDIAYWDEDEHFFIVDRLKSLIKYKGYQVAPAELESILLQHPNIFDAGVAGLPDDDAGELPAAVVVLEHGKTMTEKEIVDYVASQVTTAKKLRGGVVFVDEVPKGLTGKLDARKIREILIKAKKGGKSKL
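Purified P. pyralis luciferase (10nM final) with 10uM D-luciferin and 10uM ATP (Km levels) in 50mM Tris acetate pH 7.5, 10mM Mg acetate, 0.01% Tween-20, 0.05% BSA; qHTS 6-point titration, ~60 µM downward; luminescence read.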
SMN2 splice up = enhancers of SMN2 splice variant expression; HEK293 SMN2-luciferase splicing reporter, luminescence, 30-36 h; Potency, µM (titrated, usually from 46.1 µM), usual class: activators; 210,000 tested, 2.8% active; note: nearly all actives have a fitted effect of over 55% in size
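HEK293 cells carry an SMN2 […]–luciferase reporter in which exon 7 inclusion puts luciferase in frame. Cells were plated 10-12 h before compound addition, then incubated 30-36 h at 37C. ONE-Glo luminescence was read; sodium butyrate at 4.5 mM final served as control.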
ELG1 genotoxic = induces genotoxicity in HEK293T cells with luciferase-tagged ELG1. 330,000 tested, 1.3% active. AID 504466. Potency, µM (series often up to 46 µM), actives largely listed as activators. HEK293T ELG1-luciferase reporter, luminescence, 16 h; note: nearly all actives have a fitted effect of over 60% in size
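HEK293T cells expressing luciferase-tagged ELG1 were treated with compound or DMSO for 16 hr at 37°C. Luciferase activity was then read after 30 min with ONE-Glo at room temperature; rising signal flags genetic stress.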
Rab9 promoter act = activates the Rab9 promoter. AID 485297. Potency, µM (top dose mostly 9.22 µM), hits mostly activators. 320,000 tested, 2.8% active. Huh7 Rab9 promoter-luciferase reporter, luminescence, 24 h; note: nearly all actives have a fitted effect of over 60% in size
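Luciferase signal after 10 min detection reagent at ambient indicates Rab9 promoter upregulation; stably transfected Huh7 cells were treated 24 h with compound in DMSO at 37 °C, 5% CO2.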
A number is an active result; 0 = inactive; ? = inconclusive; - = not tested or not shown; [ ] = remark or other dose. Rows were chosen to be rich in hits. Some 7.3% of all compounds tested hit in one or more screens of this group. Calls come from the whole dose curve; as a rule, active = well fitted curve in the direction sought with a large enough effect; inconclusive = small, poorly fitted or top-dose-only effect, or another doubt; inactive = no such curve, though single readings can be large; an effect the other way counts as inactive or inconclusive.

SMILES	NPC1 prom act	p53 reactivation	FLuc counter	SMN2 splice up	ELG1 genotoxic	Rab9 promoter act
Cn1cc(Cl)c(-c2nc3ccccc3[nH]2)n1	2.5µM	0	17µM	16µM	10µM	3.5µM
Cc1cccc(C(=O)OCC(=O)N2CCCCCC2)c1O	3.2µM	?	-	-	?	3.2µM
O=C(Oc1ccc2ccccc2c1)c1ccccc1	0	0	2.4µM	0	?	0
Cc1ccc(/C(N)=N/OC(=O)c2cc(-c3ccccc3)nc3ccccc23)cc1	0	0	13µM	0	0	0
Cc1cccc(NC(=O)c2onc3c2CCCC3)c1C	4.5µM	0	7.6µM	0	?	2.8µM
Cc1coc2cc3oc(=O)c(CCC(=O)N[C@@H](CCCNC(N)=O)C(=O)O)c(C)c3cc12	0	0	0	-	0	0
O=[N+]([O-])c1ccc(CSc2ccc(-c3ccccn3)nn2)cc1	0	0	0	0	0	0
CCn1c(/N=C/c2c[nH]c3ccccc23)nc2ccccc21	0	0	0.536µM	-	0	0
COCCn1c(=O)[nH]c2cc(C(=O)Nc3cc(OC)c(OC)c(OC)c3)ccc2c1=O	0	0	0	-	0	0
COc1cc(/C=C/c2ccc3cccc([N+](=O)[O-])c3n2)ccc1OCC(=O)O	0	0	1.9µM	0	0	0
Cc1ccc(C)c(N2CCN(C(=O)CCC(=O)Nc3ccc4nc(N5CCCCC5)cc(C)c4c3)CC2)c1	-	-	?	0	-	-
CC(=O)Nc1cc(NC(C)=O)cc(C(=O)OCC(=O)c2ccc3c(c2)OCO3)c1	0	0	0	-	0	0
CCOc1ccc(NC(=O)c2sc3nc4c(cc3c2N)CCCCCC4)cc1	-	-	0	0	-	-
CCOC(=O)c1cnc(SCc2ccc(C)cc2)nc1N	?	?	17µM	11µM	23µM	0
Cc1ccccc1OCc1nnc(SCc2cc(=O)c3cccc(F)c3[nH]2)n1C	-	-	0	-	-	-
CC(C)N=C1NN=C(c2ccc(Cl)c(Cl)c2)CS1	1.4µM	0	3.4µM	5µM	2.1µM	0.35µM
CCOc1ccc(CCNC(c2nnc(-c3ccccc3)o2)c2ccccc2Cl)cc1OCC (configuration not stated)	-	-	0	0	-	-
COc1ccc(OC)c(/C=N/NC(=O)c2cc3c(OC)c(OC)ccc3[nH]2)c1	0	0	4.8µM	0	0	0
Cc1cc(OCCn2c(CCNC(=O)C3CCCCC3)nc3ccccc32)ccc1Cl	-	-	0	0	-	-
O=C(Nc1ccccc1)Nc1ccc2nnsc2c1	?	0	7.6µM	-	0	4µM
COc1ccc(Nc2nc(-c3cccs3)cs2)c(OC)c1	?	?	4.8µM	-	5.2µM	2.2µM
O=c1cc(N2CCN(c3cccc(Cl)c3)CC2)[nH]c(=O)n1C1CCCCC1	0	0	0	7.9µM	?	0
CCOC(=O)CSc1nc(-c2ccc(OC)cc2)ns1	0	0	24µM	0	0	0
CCOC(=O)c1c(NC(C)=O)c2c3c(sc2n1Cc1nc(-c2ccc(Cl)cc2)oc1C)CCCC3	-	-	0	0	-	-
Cc1ccc(C)c(NC(=O)c2cc3ccccc3o2)c1	?	-	13µM	-	0	4µM
SMILES	NPC1 prom act	p53 reactivation	FLuc counter	SMN2 splice up	ELG1 genotoxic	Rab9 promoter act
N#Cc1ccccc1COC(=O)c1cc(=O)c2ccccc2o1	0	0	?	-	0	0
CCOc1ccc2cc(C(=O)NCc3ccccc3)c(=N)oc2c1	0	0	21.3µM	-	?	0
CCOc1ccccc1NC(=O)CN1CCCCCC1	0	0	0	-	0	0
Cc1csc2nc(CCNS(=O)(=O)c3ccc(F)cc3)cn12	-	-	0	-	-	-
O=c1oc2ccccc2cc1-c1cn2cc(Cc3ccccc3F)sc2n1	-	-	0.34µM	0	-	-
NC(=O)c1ccc(-c2ccccc2F)cc1	0	0	?	-	0	0
O=C(CCCOc1ccc(Cl)cc1Cl)n1nnc2ccccc21	0	0	?	0	0	0
CCC(=O)Nc1cc(C(=O)OCC(=O)c2ccccc2)ccc1C	?	?	12µM	-	?	?
COC(=O)Cc1ccc(NC(=S)N2CCCCC2C)cc1 (configuration not stated)	0	0	4.8µM	0	0	0
